In PubChem BioAssay:
Inconclusive results are not listed. The source made the active and inactive calls.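 The calls were made as follows, unless noted: active = GFP signal, as percent of the solvent control, above the screen mean plus 3 SD, about 149; inconclusive = no reading because the compound's own fluorescence upset strain identification; inactive = the rest.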

Columns and labels:
[1] = yeast TOR pathway RPL19A-GFP modulators, primary screen, cell-based, S. cerevisiae, multiplex flow cytometry (AID 1862; in the data active = percent of DMSO control GFP below about 86%;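 also: lower values mimic rapamycin by blocking the RPL19A rise seen in DMSO cells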); settings: S. cerevisiae RPL19A-GFP strain, flow cytometry fluorescence, 3 h; at 10 µM; stronger effect = lower value
[2] = modulators of MEP2-GFP levels in yeast, primary screen, S. cerevisiae, multiplex flow cytometry (AID 1867;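 active = GFP response, as percent of the DMSO control, above the screen-wide mean plus 3 SD, about 139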;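 also: median GFP channel fluorescence of barcode-gated MEP2-GFP cells measured by flow cytometry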); settings: S. cerevisiae MEP2-GFP strain, 3 h, at 10 µM, stronger effect = higher value, 100% means same as DMSO wells
[3] = modulators of CIT2-GFP expression in yeast, primary screen, S. cerevisiae, GFP fusion, multiplex flow cytometry (AID 1870;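 active = percent response above a set limit, the screen-wide mean plus 3 SD, cut at about 130% in these data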;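 also: barcoded CIT2-GFP strain pooled with four other GFP strains with rapamycin as positive control; median GFP fluorescence per well over plate mean of DMSO wells so 100% = DMSO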); settings: 3 h, at 10 µM, stronger effect = higher value
[4] = modulators of LAP4-GFP expression in yeast, primary screen, S. cerevisiae, multiplex flow cytometry (AID 1873); settings: 3 h, at 10 µM, stronger effect = higher value
[5] = inhibitors of CD8+ T cell-vesicle binding, pilot screen, LFA-1/ICAM-1 modulator project, MLPCN validation set, flow cytometry (AID 2523;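 active = response below a set limit, under 55% cells CD8-positive and vesicle-bound, and CD8 cells' 90th-percentile brightness under 279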;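 as to vesicle binding response: mean PE anti-B7-1 fluorescence of CD8+ cells relative to row control; 100% = QL9-loaded vesicles with DMSO vehicle in the same plate row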); settings: 2C mouse CD8+ T cells, at 7 µM, stronger effect = lower value; double positive events: measured here: CD8+/vesicle+ event percentage
[6] = molecular target: Integrin beta-1 (Homo sapiens) + Integrin alpha-4 (Homo sapiens) (UniProt P13612+P05556); experiment: inhibition of HUTS-21 binding to VLA-4, pilot screen, VLA-4 allosteric modulator project, U937 cells, HUTS-21 mAb, flow cytometry, validation set (AID 2674;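 active = inhibition above 50%, about 3 SD of the validation set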;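 also: antibody binding induced by the VLA-4 ligand LDV present at three times its Kd; 0% = LDV ligand with antibody and no compound and 100% = antibody without LDV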); settings: HUTS-21 LIBS mAb binding, at 6.7 µM, stronger effect = higher value, binding induced by LDV ligand
Sequence of Integrin beta-1 (Homo sapiens) + Integrin alpha-4 (Homo sapiens) (P05556 whole entry, looked up): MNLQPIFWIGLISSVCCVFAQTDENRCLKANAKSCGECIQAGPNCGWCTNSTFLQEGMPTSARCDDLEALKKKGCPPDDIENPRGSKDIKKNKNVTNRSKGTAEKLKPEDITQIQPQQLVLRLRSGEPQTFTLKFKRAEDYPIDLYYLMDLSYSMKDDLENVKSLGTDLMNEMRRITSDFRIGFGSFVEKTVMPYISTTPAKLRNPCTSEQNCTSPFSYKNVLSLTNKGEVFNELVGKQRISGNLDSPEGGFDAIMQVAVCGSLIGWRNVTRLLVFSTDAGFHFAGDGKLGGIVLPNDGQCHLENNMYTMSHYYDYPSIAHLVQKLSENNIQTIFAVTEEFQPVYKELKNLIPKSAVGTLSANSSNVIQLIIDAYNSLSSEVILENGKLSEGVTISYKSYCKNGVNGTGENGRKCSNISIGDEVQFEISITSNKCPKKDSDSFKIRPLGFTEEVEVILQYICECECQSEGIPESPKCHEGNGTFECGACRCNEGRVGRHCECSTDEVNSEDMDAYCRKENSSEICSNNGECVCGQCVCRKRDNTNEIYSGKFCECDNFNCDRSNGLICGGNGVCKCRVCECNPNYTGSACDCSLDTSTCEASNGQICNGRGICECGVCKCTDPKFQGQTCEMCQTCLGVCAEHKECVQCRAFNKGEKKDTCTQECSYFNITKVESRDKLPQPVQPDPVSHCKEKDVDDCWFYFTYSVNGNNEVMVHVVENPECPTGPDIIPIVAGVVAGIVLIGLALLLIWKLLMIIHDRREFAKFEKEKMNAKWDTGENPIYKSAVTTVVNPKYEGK
Sequence of Integrin beta-1 (Homo sapiens) + Integrin alpha-4 (Homo sapiens) (P13612 whole entry, looked up): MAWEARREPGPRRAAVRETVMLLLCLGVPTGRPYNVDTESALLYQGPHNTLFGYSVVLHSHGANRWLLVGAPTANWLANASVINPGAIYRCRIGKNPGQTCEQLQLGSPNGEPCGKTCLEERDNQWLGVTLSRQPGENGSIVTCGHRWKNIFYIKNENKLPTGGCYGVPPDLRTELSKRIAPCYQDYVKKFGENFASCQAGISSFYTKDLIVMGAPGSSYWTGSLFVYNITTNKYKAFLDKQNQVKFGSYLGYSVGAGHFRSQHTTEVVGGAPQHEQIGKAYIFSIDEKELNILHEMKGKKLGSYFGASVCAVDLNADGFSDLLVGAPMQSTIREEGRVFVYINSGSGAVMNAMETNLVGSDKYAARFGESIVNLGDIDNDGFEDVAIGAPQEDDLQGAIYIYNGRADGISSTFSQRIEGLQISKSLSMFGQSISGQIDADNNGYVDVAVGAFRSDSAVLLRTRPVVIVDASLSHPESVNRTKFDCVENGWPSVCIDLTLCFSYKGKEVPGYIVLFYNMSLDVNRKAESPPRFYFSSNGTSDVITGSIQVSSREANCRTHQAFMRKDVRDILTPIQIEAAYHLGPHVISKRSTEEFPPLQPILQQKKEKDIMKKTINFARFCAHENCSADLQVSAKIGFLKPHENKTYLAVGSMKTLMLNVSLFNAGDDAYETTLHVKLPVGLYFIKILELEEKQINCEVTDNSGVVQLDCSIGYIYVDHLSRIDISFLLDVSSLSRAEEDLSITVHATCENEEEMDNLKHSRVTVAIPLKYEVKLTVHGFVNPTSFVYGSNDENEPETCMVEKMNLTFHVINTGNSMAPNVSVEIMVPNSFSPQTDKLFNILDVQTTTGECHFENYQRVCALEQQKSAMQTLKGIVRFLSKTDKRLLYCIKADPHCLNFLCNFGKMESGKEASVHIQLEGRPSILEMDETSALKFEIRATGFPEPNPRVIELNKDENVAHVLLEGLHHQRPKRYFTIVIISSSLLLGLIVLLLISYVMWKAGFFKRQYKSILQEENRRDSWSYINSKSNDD

[7] = superoxide lowering in aged yeast cells, pilot screen, validation compound set (AID 2706;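 active = superoxide response below 65% of plate, a cut near 3 SD across the whole screen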;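 also: yeast exposed to compound for one week at 30 degrees C before staining; 100% = mean of all compound wells on the same plate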); settings: S. cerevisiae aging, superoxide DHE fluorescence; at 10 µM, stronger effect = lower value
[8] = molecular target: Beta-adrenergic receptor kinase 1 (Homo sapiens) (UniProt P25098); experiment: GRK2 binders displacing RNA aptamer, biochemical, validation, human GRK2, bead flow cytometry (AID 488806;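 active = aptamer binding inhibition above 30%, about 3 SD of noise from non-fluorescent compounds; inactive = inhibition at or below 30%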); settings: bead-bound GRK2, FAM-aptamer displacement, at 10 µM, stronger effect = higher value
Sequence of Beta-adrenergic receptor kinase 1 (Homo sapiens) (P25098 whole entry, looked up): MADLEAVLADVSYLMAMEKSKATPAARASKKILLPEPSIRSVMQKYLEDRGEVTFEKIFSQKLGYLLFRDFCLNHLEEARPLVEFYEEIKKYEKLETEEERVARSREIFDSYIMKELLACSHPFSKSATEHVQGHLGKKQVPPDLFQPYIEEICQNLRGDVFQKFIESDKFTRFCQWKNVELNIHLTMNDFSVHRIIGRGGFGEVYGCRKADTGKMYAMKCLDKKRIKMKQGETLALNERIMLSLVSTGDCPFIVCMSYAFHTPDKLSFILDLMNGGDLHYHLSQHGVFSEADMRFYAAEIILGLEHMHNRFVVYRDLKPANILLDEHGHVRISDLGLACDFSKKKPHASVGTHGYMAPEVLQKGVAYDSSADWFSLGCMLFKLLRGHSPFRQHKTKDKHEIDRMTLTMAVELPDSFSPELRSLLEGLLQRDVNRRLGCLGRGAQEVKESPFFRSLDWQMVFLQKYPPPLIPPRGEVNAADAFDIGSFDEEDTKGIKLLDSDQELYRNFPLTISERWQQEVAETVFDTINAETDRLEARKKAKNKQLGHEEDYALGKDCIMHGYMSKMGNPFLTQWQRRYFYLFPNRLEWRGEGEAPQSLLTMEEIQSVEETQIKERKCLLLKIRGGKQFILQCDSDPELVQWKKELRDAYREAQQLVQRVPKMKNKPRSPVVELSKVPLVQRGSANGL

[9] = molecular target: Beta-2 adrenergic receptor (Homo sapiens) (UniProt P07550); experiment: beta2AR agonists driving receptor internalization, pilot screen, cell-based, FAP fluorogen, flow cytometry, validation set (AID 504459;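 active = percent response above 42, roughly 3 SD of non-fluorescent test compounds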;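 also: agonist-driven loss of surface beta2AR via internalization measured by FAP dye flow cytometry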); settings: Am2.2-beta2AR cells, FAP surface receptor flow cytometry; at 10 µM; stronger effect = higher value
Sequence of Beta-2 adrenergic receptor (Homo sapiens) (P07550 whole entry, looked up): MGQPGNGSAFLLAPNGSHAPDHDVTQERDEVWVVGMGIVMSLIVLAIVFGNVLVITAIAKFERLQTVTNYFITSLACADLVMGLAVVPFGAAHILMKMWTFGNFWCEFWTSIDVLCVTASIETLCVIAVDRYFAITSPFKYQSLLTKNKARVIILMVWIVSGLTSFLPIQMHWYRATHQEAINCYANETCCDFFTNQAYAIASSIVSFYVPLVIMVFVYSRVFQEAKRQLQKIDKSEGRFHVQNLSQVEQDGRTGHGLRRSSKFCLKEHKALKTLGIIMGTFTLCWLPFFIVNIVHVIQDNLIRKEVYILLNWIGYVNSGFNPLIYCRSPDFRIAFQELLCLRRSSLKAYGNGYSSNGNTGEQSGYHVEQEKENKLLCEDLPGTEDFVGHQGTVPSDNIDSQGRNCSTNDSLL

[10] = molecular target: AP-2 complex subunit beta (Homo sapiens) (UniProt P63010); experiment: inhibitors of arrestin peptide binding to AP2, pilot screen, biochemical, validation set, GST-AP2 beads, flow cytometry (AID 504541;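 active = inhibition above 54%, about 3 SD of non-fluorescent compounds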;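 also: AP2 carries R879A mutation and is captured from E. coli lysate; bead-bound FITC arrestin peptide fluorescence measuring arrestin peptide binding to AP2; 0% = DMSO wells and 100% = excess unlabeled arrestin peptide control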); settings: FITC arrestin peptide, at 10 µM, stronger effect = higher value, AP2 beta2 appendage fragment, R879A mutant
Sequence of AP-2 complex subunit beta (Homo sapiens) (P63010 whole entry, looked up, the tested form may be a part, one chain of several): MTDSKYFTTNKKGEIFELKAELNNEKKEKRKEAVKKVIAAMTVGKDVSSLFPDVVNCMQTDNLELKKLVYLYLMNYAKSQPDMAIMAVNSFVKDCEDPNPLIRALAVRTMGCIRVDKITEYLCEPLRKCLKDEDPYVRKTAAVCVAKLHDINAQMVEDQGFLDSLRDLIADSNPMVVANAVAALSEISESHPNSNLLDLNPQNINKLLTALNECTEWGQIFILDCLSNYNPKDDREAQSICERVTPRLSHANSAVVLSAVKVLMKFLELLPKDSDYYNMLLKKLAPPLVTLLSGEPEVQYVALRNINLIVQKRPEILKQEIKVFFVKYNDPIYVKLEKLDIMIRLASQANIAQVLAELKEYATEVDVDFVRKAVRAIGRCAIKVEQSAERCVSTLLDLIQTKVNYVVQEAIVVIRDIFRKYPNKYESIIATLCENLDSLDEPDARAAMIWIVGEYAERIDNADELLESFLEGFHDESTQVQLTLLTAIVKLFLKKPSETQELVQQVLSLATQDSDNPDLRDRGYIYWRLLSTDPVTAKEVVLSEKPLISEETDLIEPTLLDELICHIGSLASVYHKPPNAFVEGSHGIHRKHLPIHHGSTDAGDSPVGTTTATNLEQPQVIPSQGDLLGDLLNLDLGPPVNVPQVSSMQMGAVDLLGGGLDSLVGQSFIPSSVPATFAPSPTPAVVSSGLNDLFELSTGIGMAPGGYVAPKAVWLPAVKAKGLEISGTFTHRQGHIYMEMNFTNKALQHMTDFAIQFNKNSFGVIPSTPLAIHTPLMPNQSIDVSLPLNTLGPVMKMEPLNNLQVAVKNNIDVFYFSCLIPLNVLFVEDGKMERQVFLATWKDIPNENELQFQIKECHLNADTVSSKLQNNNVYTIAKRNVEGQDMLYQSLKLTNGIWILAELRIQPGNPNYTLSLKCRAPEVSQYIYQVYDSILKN

[11] = yeast V-ATPase proton transport modulators, S. cerevisiae, pHLuorin, HTS validation (AID 504600; in the data active = response above about 15%;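 also: plate controls were DMSO for no effect and reference compound for full effect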); settings: S. cerevisiae pHLuorin cytosolic pH, at 10 µM, stronger effect = higher value
[12] = test system: anti-desmoglein-3 scFv antibody binding to human DSG3; experiment: inhibitors of anti-DSG3 scFv binding to DSG3, pilot screen, biochemical, validation compound set, bead-based, flow cytometry (AID 588368;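 active = binding below the plate cutoff, the plate median minus 3 SD, with a reading above zero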;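 also: signal is the median channel fluorescence of bead-bound GFP antibody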); settings: Protein G beads, DSG3-Fc, scFv-GFP binding, at 10 µM, stronger effect = lower value
[13] = inhibitors of fungal efflux pumps CDR1, CDR2, MDR1, pilot screen, validation compound set, multiplex, phenotypic (AID 588506;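 active = efflux inhibition above 0.42, the validation set average plus 4 SD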;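 also: Nile Red retained in cells so higher fluorescence means more efflux inhibition; 0 = negative control wells and 1 = enniatin B 25 µM full block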); settings: S. cerevisiae pump-expressing triplex, Nile Red efflux flow cytometry; at 10 µM; stronger effect = higher value; the pumps come from Candida albicans
[14] = molecular target: ATP-binding cassette sub-family B member 6 (Homo sapiens) (UniProt Q9NP58); experiment: ABCB6 transporter inhibitors, pilot screen, K562-ABCB6 cells, flow cytometry, validation set (AID 588550;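 active = inhibition above the screen-wide mean plus 3 SD, about 51%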;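 also: 0% = DMSO wells and 100% = benzethonium chloride 70 µM positive control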); settings: K562-ABCB6 porphyrin accumulation, 1 h, at 10 µM, stronger effect = higher value
Sequence of ATP-binding cassette sub-family B member 6 (Homo sapiens) (Q9NP58 whole entry, looked up): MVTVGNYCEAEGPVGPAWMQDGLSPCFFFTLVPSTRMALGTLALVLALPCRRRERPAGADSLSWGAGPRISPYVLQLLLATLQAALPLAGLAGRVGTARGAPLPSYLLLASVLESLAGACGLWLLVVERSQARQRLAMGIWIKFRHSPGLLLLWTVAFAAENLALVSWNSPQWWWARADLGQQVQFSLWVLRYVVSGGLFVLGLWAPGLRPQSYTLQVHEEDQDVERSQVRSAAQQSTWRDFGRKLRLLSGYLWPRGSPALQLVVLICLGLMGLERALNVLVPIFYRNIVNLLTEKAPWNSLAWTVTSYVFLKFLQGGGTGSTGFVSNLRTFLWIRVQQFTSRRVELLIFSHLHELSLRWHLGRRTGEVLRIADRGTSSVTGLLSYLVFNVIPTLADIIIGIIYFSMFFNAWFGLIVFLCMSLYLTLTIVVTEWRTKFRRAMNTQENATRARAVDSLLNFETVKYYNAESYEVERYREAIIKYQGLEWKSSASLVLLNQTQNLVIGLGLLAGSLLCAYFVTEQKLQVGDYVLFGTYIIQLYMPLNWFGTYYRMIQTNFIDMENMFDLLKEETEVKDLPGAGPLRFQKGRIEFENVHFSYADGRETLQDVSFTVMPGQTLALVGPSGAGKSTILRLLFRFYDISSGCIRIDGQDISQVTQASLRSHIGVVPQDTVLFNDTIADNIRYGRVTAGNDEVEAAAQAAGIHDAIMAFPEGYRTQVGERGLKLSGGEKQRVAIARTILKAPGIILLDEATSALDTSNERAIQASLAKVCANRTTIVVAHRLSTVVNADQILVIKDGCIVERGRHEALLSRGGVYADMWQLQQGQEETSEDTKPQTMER

[15] = promoters of myeloid differentiation in arrested cells, primary screen, cell-based, GFP/MAC1 double positive, flow cytometry, validation set (AID 588685;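 active = differentiation response of at least 50%, scaled between solvent and reference control, from cells with both markers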;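 also: compound exposure lasts four days before antibody staining and flow analysis; 0% = DMSO wells and 100% = 5 µM fulvestrant positive control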); settings: ER-HoxA9 marrow cells, stronger effect = higher value, normalized: vehicle 0, fulvestrant 100
[16] = RPL19A-GFP modulators, yeast TOR pathway, confirmation, cell-based, S. cerevisiae, flow cytometry, cherry picks, mother/daughter gates (AID 2270;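 active = GFP response below 50% of the DMSO control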); settings: S. cerevisiae RPL19A-GFP strain, 3 h, at 10 µM, stronger effect = lower value, 100 = same GFP as DMSO wells
[17] = LAP4-GFP expression modulators in yeast, confirmation, cell-based, cherry picks, flow cytometry, mother/daughter gates (AID 2271;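 active = GFP response above 150% of the DMSO control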;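 also: ratio of sample to DMSO plate mean so 100% equals DMSO level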); settings: S. cerevisiae LAP4-GFP strain, 3 h, at 10 µM, stronger effect = higher value, 100 means same as DMSO control
[18] = modulators of MEP2-GFP levels in yeast, confirmation, S. cerevisiae, flow cytometry GFP, cherry picks (AID 2272;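 active = GFP response above 150% of the DMSO control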;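 also: ratio of well signal to plate DMSO mean so 100% equals DMSO level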); settings: S. cerevisiae MEP2-GFP strain, 3 h, at 10 µM, stronger effect = higher value
[19] = AGP1-GFP expression modulators, hit retest, confirmation, cell-based, flow cytometry, S. cerevisiae, cherry picks (AID 2273;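 active = GFP response above 150% of the DMSO level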;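 also: median GFP channel fluorescence over the whole cell population gate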); settings: S. cerevisiae AGP1-GFP strain, 3 h, at 10 µM
[20] = modulators of CIT2-GFP expression in yeast, confirmation, S. cerevisiae, GFP fusion, cherry picks, mother/daughter gates (AID 2274;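 active = GFP response above 150% of the DMSO level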); settings: S. cerevisiae CIT2-GFP strain, flow cytometry, 3 h, at 10 µM, stronger effect = higher value
[21] = measured here: daughter cell gate
[22] = measured here: mother cell gate

COc1cc2c(cc1OC)C(Cc1ccc(O)cc1)N(C)CC2 (stereo unspecified)
56%: double positive events [5]
inactive: percent of DMSO control GFP [1] 99% | GFP response vs DMSO [2] 127% | percent response of DMSO control [3] 108% | GFP response vs DMSO [4] 80.9% | vesicle binding response [5] 289% | inhibition [6] 8.4% | superoxide response (% of plate) [7] 104% | aptamer binding inhibition [8] 4% | response [9] -6.53% | inhibition [10] 2.93% | response [11] 0.76% | binding (% of control) [12] 108% | efflux inhibition (fraction of control) [13] 0.27 | inhibition [14] 8% | differentiation response [15] 2.46%

Clc1ccc(Cn2c(CN3CCCC3)nc3ccccc32)cc1
56.4%: double positive events [5]
inactive: percent of DMSO control GFP [1] 100% | GFP response vs DMSO [2] 104% | percent response of DMSO control [3] 107% | GFP response vs DMSO [4] 100% | vesicle binding response [5] 98% | superoxide response (% of plate) [7] 105% | aptamer binding inhibition [8] -1% | inhibition [10] 1.97% | response [11] -2.91% | binding (% of control) [12] 102% | efflux inhibition (fraction of control) [13] -0.43 | inhibition [14] 4% | differentiation response [15] -22.8%

CCCCOc1ccc(OCCCN2CCOCC2)cc1
56%: double positive events [5]
inactive: percent of DMSO control GFP [1] 86.5% | GFP response vs DMSO [2] 136% | percent response of DMSO control [3] 104% | GFP response vs DMSO [4] 86.9% | inhibition [6] 11.3% | superoxide response (% of plate) [7] 112% | aptamer binding inhibition [8] 3% | response [9] -8.98% | inhibition [10] -2.38% | response [11] 1.62% | binding (% of control) [12] 106% | efflux inhibition (fraction of control) [13] -0.06 | inhibition [14] 11% | differentiation response [15] 4.91%

O=c1[nH]c(=O)n([C@H]2C[C@H](O)[C@@H](CO)O2)cc1F
active: GFP response vs DMSO [2] 142%
96.6%: GFP response relative to DMSO ([17]; measured here: daughter cell gate response)
93.7%: GFP response, % of DMSO [20, 21] | GFP response, % of DMSO [20, 22]
97.8%: GFP response vs DMSO [16, 21]
inactive: percent of DMSO control GFP [1] 91.1% | percent response of DMSO control [3] 101% | GFP response vs DMSO [4] 93.5% | GFP response vs DMSO [16] 98.6% | GFP response relative to DMSO [17] 97.3% | GFP response vs DMSO [18] 101% | GFP response, % of DMSO [19] 102% | GFP response, % of DMSO [20] 93.4% | vesicle binding response [5] 155% | inhibition [6] 4.52% | superoxide response (% of plate) [7] 94.8% | aptamer binding inhibition [8] 9% | response [9] -2.6% | inhibition [10] 1.52% | response [11] -0.54% | binding (% of control) [12] 98% | efflux inhibition (fraction of control) [13] -0.38 | inhibition [14] 11% | differentiation response [15] -5.73%
97.2%: GFP response relative to DMSO ([17]; measured here: mother cell gate response)
72.9%: double positive events [5]
99.2%: GFP response vs DMSO [16, 22]

C[N+](C)(C)CCOP(=O)(O)OP(=O)([O-])OC[C@H]1O[C@@H](n2ccc(N)nc2=O)[C@H](O)[C@@H]1O
inactive: percent of DMSO control GFP [1] 101% | GFP response vs DMSO [2] 113% | percent response of DMSO control [3] 112% | GFP response vs DMSO [4] 82% | inhibition [6] -12.9% | superoxide response (% of plate) [7] 89.1% | aptamer binding inhibition [8] 2% | response [9] 3.17% | inhibition [10] -4.05% | response [11] -1.87% | binding (% of control) [12] 101% | efflux inhibition (fraction of control) [13] -0.17 | inhibition [14] 10% | differentiation response [15] -7.37%
68.8%: double positive events [5]

Cc1c(OC(=O)CNC(=O)OC(C)(C)C)ccc2c3c(c(=O)oc12)CCC3
inactive: percent of DMSO control GFP [1] 93.3% | GFP response vs DMSO [2] 123% | percent response of DMSO control [3] 90% | GFP response vs DMSO [4] 80.3% | vesicle binding response [5] 210% | inhibition [6] 9.37% | superoxide response (% of plate) [7] 101% | aptamer binding inhibition [8] -1% | response [9] -1.96% | inhibition [10] 4.15% | response [11] 0.35% | binding (% of control) [12] 107% | efflux inhibition (fraction of control) [13] 0.01 | inhibition [14] 1% | differentiation response [15] 0%
60.3%: double positive events [5]

Cc1ccc(S(=O)(=O)Nc2ccc(S(=O)(=O)Nc3cc(C)nc(C)n3)cc2)cc1
76%: double positive events [5]
inactive: percent of DMSO control GFP [1] 91.1% | GFP response vs DMSO [2] 120% | percent response of DMSO control [3] 108% | GFP response vs DMSO [4] 78.1% | vesicle binding response [5] 256% | inhibition [6] 23.9% | superoxide response (% of plate) [7] 89.7% | aptamer binding inhibition [8] 0% | response [9] 1.77% | inhibition [10] -0.21% | response [11] 15% | binding (% of control) [12] 101% | efflux inhibition (fraction of control) [13] -0.35 | inhibition [14] 6% | differentiation response [15] 26.2%

COc1ccc(NC(=O)C2CSC3c4ccccc4C(=O)N23)cc1 (stereo unspecified)
77.8%: double positive events [5]
inactive: percent of DMSO control GFP [1] 101% | GFP response vs DMSO [2] 104% | percent response of DMSO control [3] 96.5% | GFP response vs DMSO [4] 105% | inhibition [6] 0.25% | superoxide response (% of plate) [7] 99.1% | aptamer binding inhibition [8] 0% | response [9] 7.07% | inhibition [10] -0.6% | response [11] 4.39% | binding (% of control) [12] 98.7% | efflux inhibition (fraction of control) [13] -0.1 | inhibition [14] -2% | differentiation response [15] -0.18%

CC(NCCC(c1ccccc1)c1ccccc1)c1ccccc1 (stereo unspecified)
64.4%: double positive events [5]
inactive: percent of DMSO control GFP [1] 92.6% | GFP response vs DMSO [2] 122% | percent response of DMSO control [3] 111% | GFP response vs DMSO [4] 68.8% | vesicle binding response [5] 167% | inhibition [6] 6.46% | superoxide response (% of plate) [7] 95.5% | aptamer binding inhibition [8] -3% | response [9] 24.3% | inhibition [10] 0.65% | response [11] 13.1% | binding (% of control) [12] 116% | efflux inhibition (fraction of control) [13] 0.19 | inhibition [14] 9% | differentiation response [15] -0.82%

CC(=O)OC[C@H]1O[C@@H](n2ncc(=O)[nH]c2=O)[C@H](OC(C)=O)[C@@H]1OC(C)=O
53.4%: double positive events [5]
active: vesicle binding response [5] 78.5%
inactive: percent of DMSO control GFP [1] 94.8% | GFP response vs DMSO [2] 114% | percent response of DMSO control [3] 119% | GFP response vs DMSO [4] 78.1% | inhibition [6] 5.49% | superoxide response (% of plate) [7] 105% | aptamer binding inhibition [8] 6% | response [9] -6.75% | inhibition [10] -6.69% | response [11] -0.17% | binding (% of control) [12] 109% | efflux inhibition (fraction of control) [13] -0.13 | inhibition [14] -40% | differentiation response [15] 20.5%
